# From PubChem
# E coli growth-1: E. coli growth inhibition, primary screen, OD600; Escherichia coli growth, 23 h; active compounds read low; OD600 absorbance (test concentration not listed); actives 0.21% (n = 330,000); AID 1053175, 2014;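 active means OD600 absorbance below the run mean of sample wells minus 3.6 SD, in any replicate, cut at about 0.56 in these data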
# E coli growth-2: E. coli V3065 growth inhibition, primary screen, counter-screen for AddAB inhibitor project, absorbance, OD600; 18 h; inhibition, % at 11.9 µM; actives 0.27% (n = 330,000); AID 449728, 2010;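 active means inhibition above the campaign's mean inhibition across all tested compounds plus 3 SD, cut at about 9.9% in these data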;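 further: uninfected addAB+ strain grown without phage in ampicillin broth; 0% = DMSO wells and 100% = ciprofloxacin 0.95 µg/ml wells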
# phage Ecoli inh: growth loss of phage-infected E. coli, primary screen, RecBCD inhibitor project, absorbance, with phage, HTS | AID 651602, 2012 | inhibition, % at 11.9 µM | actives 0.26% (n = 360,000); in the data active means inhibition above about 11%
# Tat transport: E. coli Tat export inhibitors, primary screen, MC4100, TorA-mCherry reporter, fluorescence, single point; inhibition, % at 10 µM; actives 0.036% (n = 340,000); AID 488895, 2010;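 active means mean replicate inhibition at least 50% and at least half of replicates individually reaching 50%; inconclusive means only one of the two criteria met; inactive means neither criterion met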;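 further: exported cargo escapes ClpAP degradation while cytoplasmic cargo is degraded and loses fluorescence; 0% = median of neutral control wells and 100% = median of NaSCN control wells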
# Calb FLC: C. albicans growth inhibition with fluconazole, primary screen, CaCi-2 strain, Alamar Blue fluorescence | AID 1979, 2009 | actives 0.57% (n = 300,000) | C. albicans CaCi-2 (fluconazole-resistant clinical isolate) + fluconazole, 48 h | growth inhibition, % (test concentration not listed);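 active means growth inhibition above about 58% in most replicates, limit read from the data, passing the limit was not always enough; inconclusive means exactly half the replicates above a set limit; inactive means most replicates below a set limit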;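 further: all wells also contain fluconazole at 8 µg/ml as a sub-toxic cotreatment; 0% = median of DMSO wells and 100% = median of geldanamycin control wells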
# AddAB inh: growth inhibition of E. coli expressing H. pylori AddAB, primary screen, AddAB inhibitor project, absorbance. AID 435030, 2010. actives 0.29% (n = 330,000). inhibition, % at 11.9 µM; in the data active means inhibition above about 12%;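 further: 0% = vehicle wells of infected cells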
# AddAB conf: growth loss of phage-infected E. coli expressing H. pylori AddAB, confirmation, AddAB inhibitor project, absorbance, E. coli V3065, T4 phage, triplicate. shares compounds with AddAB inh. OD; T4 phage with gene 2 nonsense mutations. inhibition, % at 11.9 µM. actives 64% (n = 880);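 active means mean inhibition above a set limit taken from the earlier primary screen, cut at about 13% in these data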;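 further: higher means less bacterial growth since AddAB block lets phage replicate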
# RecBCD counter: growth loss of RecBCD+ E. coli with mutant T4 phage, counter-screen for AddAB inhibitor project, absorbance, V66 E. coli; inhibition, % at 11.9 µM; actives 73% (n = 880); shares compounds with AddAB inh; AID 488955, 2010; OD growth;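 active means mean inhibition above the mean of solvent-only control wells plus 3 SD, cut at about 4% in these data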;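 further: optical density read after an 18 h incubation at 37 °C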
# Bact viability: bacterial viability inhibition counter-screen, confirmation, counter-screen for AddAB inhibitor project, absorbance; shares compounds with AddAB inh; absorbance (AddAB counterscreen); inhibition, % at 11.9 µM; actives 35% (n = 880); AID 488956, 2010; in the data active means inhibition above about 25%
# RecBCD conf: growth loss of phage-infected RecBCD+ E. coli, confirmation, RecBCD inhibitor project, absorbance, E. coli V66, T4 gene 2 phage | shares compounds with phage Ecoli inh | E. coli V66 + T4 2- phage, growth OD | inhibition, % at 11.9 µM | actives 45% (n = 890) | AID 651982, 2013;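 active means mean inhibition over triplicates exceeding the hit threshold derived in the original primary screen, cut at about 11% in these data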
# Ecoli viability: E. coli viability inhibition, counter-screen for RecBCD inhibitor project, absorbance, high throughput; inhibition, % at 11.9 µM; absorbance (OD) growth; AID 651983, 2013; shares compounds with phage Ecoli inh; actives 29% (n = 890); in the data active means inhibition above about 20%;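 further: E. coli strain V66 grown with compound alone and no phage infection; 0% = bacteria with DMSO vehicle only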
# AddAB phage OD: growth loss of phage-infected AddAB-carrying E. coli, confirmation, counter-screen for RecBCD inhibitor project, absorbance, E. coli V3065, T4 phage. actives 45% (n = 890). E. coli expressing H. pylori AddAB + T4 phage, OD growth; gene 2 mutant T4, recBCD-deleted host. shares compounds with phage Ecoli inh. inhibition, % at 11.9 µM;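 active means mean inhibition above the solvent-only control wells' mean plus 3 SD, cut at about 22% in these data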;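 further: higher means less bacterial growth from phage killing when AddAB is blocked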
# The depositor's hits bear a star; ? = inconclusive; . = not tested or not shown. Compounds with a hit are over-represented: about 0.9% of the library has one in this group of screens.
SMILES,E coli growth-1,E coli growth-2,phage Ecoli inh,Tat transport,Calb FLC,AddAB inh,AddAB conf,RecBCD counter,Bact viability,RecBCD conf,Ecoli viability,AddAB phage OD
CC(C)COC(=O)c1cc(-c2ccc(C=Nn3cnnc3)o2)ccc1Cl,0.689,.,.,.,.,.,.,.,.,.,.,.
Cc1ccc(C(NC(=O)C(C)C)c2cc([N+](=O)[O-])c3cccnc3c2O)cc1 (stereo not drawn),0.664,1.0,2.7,-8.3,-7.3,5.9,.,.,.,.,.,.
CCn1cc(C(=O)OCC(=O)c2ccc(Cl)cc2)c(=O)c2ccc(C)nc21,0.67,-2.0,-1.6,-3.1,31.4,-0.1,.,.,.,.,.,.
Nc1nc(N)c2cc(S(=O)(=O)c3ccc4ccccc4c3)ccc2n1,.,.,28.4*,.,.,.,.,.,.,101.4*,99.2*,101.0*
CCC1SC(=NS(=O)(=O)c2cccs2)N(C2CCCCC2)C1=O (stereo not drawn),0.757,.,.,.,.,.,.,.,.,.,.,.
CCCCNC(=O)c1cn(CC)c2cc(N3CCN(C)CC3)c(F)cc2c1=O,0.071*,98.4*,96.7*,.,-12.9,99.8*,98.1*,99.8*,99.2*,102.7*,104.5*,104.4*
O=C(O)c1cccc(NC(=S)N/N=C/c2ccccn2)c1,.,16.5*,23.1*,-3.0,64.0,17.3*,19.4*,17.0*,17.9,11.4*,15.1,17.2
CCC(=O)NC(c1cccs1)c1ccc2cccnc2c1O (stereo not drawn),0.636,19.9*,18.5*,-0.5,101.4*,21.2*,10.3,16.9*,5.7,7.2,11.7,19.2
CCCC(=O)NC(c1ccc(Cl)cc1)c1ccc2cccnc2c1O (stereo not drawn),.,28.0*,18.4*,-9.5,108.0*,18.7*,24.4*,22.9*,23.6,15.5*,19.5,26.6*
COc1cc(C(C)=NNC(=O)CSc2nncn2C)ccc1OCc1ccccc1Cl,0.68,.,.,.,.,.,.,.,.,.,.,.
FC(F)Sc1ccc(NC(=S)NC2CCCCC2)cc1,0.636,6.9,12.3*,-0.2,-39.8,9.7,.,.,.,4.4,5.7,5.0
Cc1cc(C=C2C(=N)N3N=C(C(C)C)SC3=NC2=O)c(C)n1-c1ccccc1,0.685,.,.,.,.,.,.,.,.,.,.,.
COc1c(N2CCN(C(=S)Nc3ccc(F)cc3)C(C)C2)c(F)cc2c(=O)c(C(=O)O)cn(C3CC3)c12 (stereo not drawn),0.0735*,99.1*,72.9*,76.3*,-0.3,98.9*,97.5*,98.5*,99.8*,13.5*,14.1,101.5*
CC(C)C(=O)NC(Nc1cccc2cccnc12)C(Cl)(Cl)Cl (stereo not drawn),0.708,1.8,2.9,-7.5,-17.1,2.2,.,.,.,.,.,.
